What all share (assay): thermal shift delta Tm vs DMSO control; higher = stronger stabilization (binding)
What all share (details): 12.5 µM; protein concentration 2 µM

The test system of experiment [1] is LOC_OS01G01410-cb001. An outline of the steps:
(§1)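 Thermal shift values come from differential scanning fluorimetry on purified rice kinase domains made in E. coli, with melting temperatures obtained from Boltzmann fits. Samples of 19.5 μl held 2 μM kinase, 100 mM potassium phosphate pH 7.5, 150 mM NaCl, 10% glycerol, 5 × SYPRO Orange and compound in DMSO, and were heated from 25°C to 95°C at 0.05°C/s. Each shift is a triplicate mean relative to the DMSO-only protein sample.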

Experiment [2] has as its system LOC_OS01G02750-cb003. The method, boiled down: as §1
The subject of experiment [3] is LOC_OS01G10900-cb004. The method, boiled down: as §1
In experiment [4] the test system is LOC_OS01G13800-cb001. The method, boiled down:
as §1

The subject of experiment [5] is LOC_OS01G14860-cb001. The method, boiled down:
as §1

The subject of experiment [6] is LOC_OS01G21960-cb002. The method, boiled down: as §1
Experiment [7] has as its system LOC_OS01G39600-cb002. An outline of the steps: as §1
Experiment [8] deals with LOC_OS01G48390-cb002. The method, boiled down:
as §1

For experiment [9], the system named is LOC_OS01G51400-cb002. An outline of the steps: as §1
The test system of experiment [10] is T1, LOC_OS01G52050-cb004.
T1 sequence (whole entry): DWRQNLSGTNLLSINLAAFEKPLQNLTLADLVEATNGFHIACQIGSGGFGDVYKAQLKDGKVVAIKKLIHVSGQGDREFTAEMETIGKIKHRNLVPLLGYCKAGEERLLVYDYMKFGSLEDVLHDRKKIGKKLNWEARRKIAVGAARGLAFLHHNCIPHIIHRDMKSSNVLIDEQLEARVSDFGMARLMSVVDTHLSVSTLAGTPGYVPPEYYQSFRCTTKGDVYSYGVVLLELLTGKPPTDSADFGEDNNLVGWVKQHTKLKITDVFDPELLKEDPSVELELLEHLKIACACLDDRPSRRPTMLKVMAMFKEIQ
An outline of the steps:
as §1

The test system of experiment [11] is LOC_OS01G57100-cb003. The method, boiled down: as §1
The subject of experiment [12] is LOC_OS01G60330-cb001. The method, boiled down:
as §1

The subject of experiment [13] is LOC_OS01G60700-cb002. The method, boiled down:
as §1

The subject of experiment [14] is LOC_OS01G63280-cb003. An outline of the steps:
as §1

Experiment [15] deals with LOC_OS01G67340-cb003. The method, boiled down: as §1
Experiment [16] relates to LOC_OS01G70970-cb002. An outline of the steps:
as §1

In experiment [17] the test system is LOC_OS02G07810-cb001. An outline of the steps: as §1
Experiment [18] has as its system LOC_OS02G08530-cb003. An outline of the steps:
as §1

The subject of experiment [19] is LOC_OS02G14120-cb001. An outline of the steps: as §1
For experiment [20], the system named is LOC_OS02G17970-cb001. An outline of the steps:
as §1
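Further: purified Escherichia coli-expressed rice kinase domain construct.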

With `CC1(C)OC(=O)C=C[C@]2(C)[C@H]3CC[C@@]4(C)[C@H](c5ccoc5)OC(=O)[C@H]5O[C@]54[C@]3(C)C(=O)C[C@@H]12` [Obacunone], the “thermal shift delta Tm” value in experiment [1] stood at 0.06 °C; in [2], 0.16 °C; in experiment [3], 0.26 °C; in experiment [4], 0.37 °C; in experiment [5] it was 0.35 °C; in [6], 0.13 °C. For the same compound, the “thermal shift delta Tm” value was -0.45 °C in [7]; 0.82 °C in experiment [8]; -0.06 °C in experiment [9]; 3 °C in experiment [10]; 1.14 °C in [11]; 0.6 °C in experiment [12]. Moreover, the “thermal shift delta Tm” value is 0.14 °C in [13]; 0.26 °C in experiment [14]; 0.19 °C in [15]; 0.13 °C in experiment [16]; 0.27 °C in [17]; 0.44 °C in [18]. The “thermal shift delta Tm” value in experiment [19] worked out at 0.92 °C; in [20], 0.03 °C.
For the compound `CCc1cccc(CC)c1NC(=O)N1Cc2[nH]nc(NC(=O)c3ccc(N4CCN(C)CC4)cc3)c2C1`, the “thermal shift delta Tm” value in experiment [1] was 0.31 °C; in experiment [2], 0.54 °C; in experiment [3] it was 0.87 °C; in [4], -0.49 °C; in experiment [5], 0.31 °C; in experiment [6], 0.34 °C. For the same compound, the “thermal shift delta Tm” value in experiment [7] came to 2.21 °C; in experiment [8], 0.01 °C; in [9], 0 °C; in [10], 0.17 °C; in [11], 0.59 °C; in experiment [12], 0.73 °C. The “thermal shift delta Tm” value in experiment [13] was 0.44 °C; in experiment [14] it was 0.43 °C; in [15] it was -0.29 °C; in experiment [16] it was 0.21 °C; in [17], 0.66 °C; in experiment [18], 0.96 °C. Further, the figures for the “thermal shift delta Tm” value in experiment [19] and in experiment [20] were 4.48 °C and 0.32 °C, respectively.
`COC(=O)Nc1ccc(-c2nc(N3CCOCC3)c3cnn(C4CCN(C(=O)OC)CC4)c3n2)cc1`: the “thermal shift delta Tm” value in [1] amounted to 0.48 °C; in [2], 0.7 °C; in experiment [3], 1.9 °C; in [4] it was 0.44 °C; in [5], 0.21 °C; in experiment [6], 0.37 °C. The “thermal shift delta Tm” value in [7] was -0.17 °C; in [8], 0.23 °C; in experiment [9] it was -0.05 °C; in experiment [10] it was 0.25 °C; in experiment [11], 2.22 °C; in experiment [12], 0.77 °C. For the same compound, the “thermal shift delta Tm” value in [13] worked out at 0.54 °C; in [14], 0.41 °C; in experiment [15], 0.13 °C; in experiment [16] it was 0.2 °C; in experiment [17], 0.91 °C; in [18], 0.58 °C. The “thermal shift delta Tm” value was -0.24 °C in experiment [19] and 0.43 °C in [20].
As to `O=C1NC(=O)C(c2ccccc2[N+](=O)[O-])=C1Nc1ccc(O)c(Cl)c1`, the “thermal shift delta Tm” value in experiment [1] is 0.62 °C; in [2], -1.98 °C; in [3] it was 0.16 °C; in experiment [4], 0.72 °C; in experiment [5] it was 0.92 °C; in experiment [6] it was 1.43 °C. Also, the “thermal shift delta Tm” value in [7] was -0.46 °C; in experiment [8], 0.67 °C; in experiment [9] it was 0.04 °C; in [10], -0.24 °C; in [11] it was 2.1 °C; in [12], 0.17 °C. In addition, the “thermal shift delta Tm” value was 1.88 °C in experiment [13]; 0.02 °C in experiment [14]; 0.79 °C in experiment [15]; 0.12 °C in [16]; 1.72 °C in [17]; 1.16 °C in experiment [18]. Besides, the “thermal shift delta Tm” value in [19] is -1.08 °C; in experiment [20], 1.06 °C.
Take `CCn1c(C(=O)N(C2CC2)C2CC2)cc2c3c(ncn3C)c(Nc3cc(C)n(C)n3)nc21`: the “thermal shift delta Tm” value is 0.37 °C in experiment [1]; 1.05 °C in experiment [2]; -0.06 °C in [3]; 0.41 °C in [4]; 0.41 °C in experiment [5]; 1.12 °C in experiment [6]. Further, the “thermal shift delta Tm” value in [7] is -0.02 °C; in experiment [8], 0.34 °C; in experiment [9], 0.23 °C; in experiment [10], 0.97 °C; in experiment [11], 1.18 °C; in experiment [12] it was 1.11 °C. Besides, the “thermal shift delta Tm” value in [13] stood at 1.61 °C; in experiment [14], 0.73 °C; in experiment [15], 0.2 °C; in [16], 0.33 °C; in experiment [17], 0.6 °C; in [18], 1.47 °C. For the same compound, the “thermal shift delta Tm” value in experiment [19] came to 4.36 °C; in experiment [20] it was 1.3 °C.
Consider `CCN(CC)CCNC(=O)c1c(C)[nH]c(/C=C2\C(=O)Nc3ccc(F)cc32)c1C` [Sunitinib], for which the “thermal shift delta Tm” value in experiment [1] was 3.95 °C; in experiment [2], 1.72 °C; in experiment [3] it was 0.25 °C; in experiment [4] it was -0.3 °C; in experiment [5] it was 1.43 °C; in experiment [6] it was 2.21 °C. For the same compound, the “thermal shift delta Tm” value was 2.9 °C in experiment [7]; 1.72 °C in experiment [8]; 0.22 °C in [9]; 7.91 °C in experiment [10]; -0.24 °C in experiment [11]; 9.23 °C in experiment [12]. In addition, the “thermal shift delta Tm” value came to 0.91 °C in [13]; 0.49 °C in experiment [14]; 4.15 °C in [15]; 6.85 °C in experiment [16]; 0.37 °C in experiment [17]; 4.95 °C in experiment [18]. Moreover, the figures for the “thermal shift delta Tm” value in experiment [19] and in experiment [20] were 7.49 °C and 0.22 °C, respectively.

For the origin of these results see the supplement of paper PMC9694430.
